In PubChem BioAssay (NCI):
About 79,000 compounds went through this panel and 15% of them were active in at least one assay; those are over-represented in the sample as a whole. Unmarked numbers belong to inactive results. The source made the active and inactive calls. No stated cut-off is given here; in the data, active means growth inhibition above about 70%; inactive means the rest.

Experiments:
[1] = NCI Yeast Anticancer Drug Screen. Data for the rad50 strain (AID 155);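 further: 0% = growth of vehicle-only cultures of the same strain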; settings: S. cerevisiae rad50 strain growth inhibition; at 50.0 µM; active compounds read high
In short: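 Readout: growth inhibition relative to vehicle-treated cultures. Compound exposure was carried out in a genetically defined yeast strain deficient in DNA damage repair.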

[2] = NCI Yeast Anticancer Drug Screen. Data for the mec2-1 strain (AID 157); settings: S. cerevisiae mec2-1 strain, at 50.0 µM, active compounds read high
In short: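 Growth inhibition is read against vehicle-treated controls after compound exposure of the mec2-1 yeast strain, which is defective in DNA damage repair or cell cycle control.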

[3] = NCI Yeast Anticancer Drug Screen. Data for the sgs1 mgt1 strain (AID 161);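 further: 0% = growth of cultures given vehicle only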; settings: S. cerevisiae sgs1 mgt1 strain, at 50.0 µM, active compounds read high
In short: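 Growth of a repair-deficient yeast mutant was monitored after compound treatment and expressed as inhibition relative to vehicle-treated cultures.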

[4] = NCI Yeast Anticancer Drug Screen. Data for the cln2 rad14 strain (AID 165);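 further: 0% = growth equal to vehicle treated cultures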; settings: S. cerevisiae cln2 rad14 strain, at 50.0 µM, active compounds read high
In short: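 Growth inhibition, relative to vehicle-treated controls, is the read-out. The test organism is a yeast strain with defined genetic alterations, cln2 rad14.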

[5] = NCI Yeast Anticancer Drug Screen. Data for the bub3 strain (AID 167); settings: S. cerevisiae bub3 mutant strain, at 50.0 µM, active compounds read high
In short: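 Readout: yeast growth inhibition, expressed relative to vehicle-only wells. The test organism is a mutant strain from a panel with lesions in DNA repair or checkpoint genes.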

[6] = NCI Yeast Anticancer Drug Screen. Data for the mlh1 rad18 strain (AID 175); settings: S. cerevisiae mlh1 rad18 strain growth inhibition; at 50.0 µM; active compounds read high
In short: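 Cells of a genetically altered yeast strain, deficient in DNA damage repair, were treated with compound. Their growth was then compared with that of vehicle-treated cultures to give inhibition.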

| SMILES | growth inhibition [1] | growth inhibition [2] | growth inhibition [3] | growth inhibition [4] | growth inhibition [5] | growth inhibition [6] |
| --- | --- | --- | --- | --- | --- | --- |
| CC(=O)Oc1ccccc1/C=C1/C=C(c2ccccc2)OC1=O | 6.4% | -7.55% | -0.55% | -39.1% | -16.8% | 0.2% |
| CCOc1c(Cc2ccccc2)c(=O)n2c3ccccc3n3c(=O)n(C)c(=O)c1c23 | -5.8% | -22.4% | -54.2% | 11.8% | -12.8% | -25% |
| CCO/N=C(\N)c1ccccc1 | -8.4% | 1.75% | -2.5% | -18.9% | 0.95% | 3.25% |
| CC(C)(c1ccsc1)c1sccc1C(=O)O | -4.7% | 2.95% | 8.55% | -19.4% | -2.95% | 16.2% |
| O=C1NN=C(C2CCCCC2)C12CCCCC2 | 8.05% | -2.85% | 1.3% | 2.85% | 5.45% | -8.4% |
| COc1cc(OC)c2cc(C(=O)c3cccc4ccccc34)c(=O)oc2c1 | 1.35% | -22.8% | 9.65% | 16.9% | 19.4% | 13.4% |
| O=C(Nc1ccc(Cl)c(Cl)c1)C1C(=O)N(c2ccc(Cl)c(Cl)c2)C(=O)/C1=N\O (stereo not given) | 24.4% | -4.3% | 11.2% | 16.9% | -3.3% | 22.8% |
| CC1=CC(C)(C)NC(=S)N1c1ccc(C)cc1S(=O)(=O)O | 28.5% | -1.7% | -18% | -16.2% | 7.95% | 27.9% |
| COc1ccc(/C=C2\Oc3cc(OC(C)=O)ccc3C2=O)cc1 | -66.9% | -44.6% | -15.2% | 12.2% | -14.6% | -21.8% |
| CC1COB(c2ccccc2)OCC(C)N1CNC(=O)C1=C(O)C2(O)C(O)=C3C(=O)C4C(O)=CC=CC4C(C)(O)C3CC2C(N(C)C)C1=O (stereo not given) | -8.75% | 33.2% | 34.6% | -16.6% | -6.85% | 38.6% |
| CCC(CC)C1OCC(O)CO1 (stereo not given) (tested in a mixture with another compound) | 20.4% | 2.7% | 10% | 6.85% | 22.1% | 17.4% |
| CCCCI(O)OS(=O)(=O)c1ccc(C)cc1 | 5.65% | 3.1% | -2.85% | -7.7% | -3.9% | -32.6% |
| Cc1nc(N)[nH]c(=O)c1CCCN(c1ccccc1)S(=O)(=O)c1ccc(N)cc1 | 9.4% | -1.35% | -2.3% | -22.9% | -2.35% | 19.6% |
| CC(C)=NNC(=O)c1n[nH]c(C)c1N=NN(C)C | 12.5% | -23.4% | 6.5% | -0.65% | -9.4% | 20.5% |
| Cn1nc(-c2ccccc2)c(C(=O)/C=C/c2ccc(Cl)cc2)c(N2CCCCC2)c1=O | -30.9% | -21.9% | -36.2% | 1.75% | -22.9% | -22.2% |
| C#[N+]CCOP(=O)(OCC1OC(n2cc(C)c(=O)[nH]c2=O)CC1N=[N+]=[N-])O[C@H]1CC[C@@]2(C)C(=CC[C@H]3[C@@H]4CC[C@H](C(C)/C=C/C(CC)C(C)C)[C@@]4(C)CC[C@@H]32)C1 (stereo not given in full) | -32.3% | -14.4% | -23.1% | -7.4% | 7.5% | -19.1% |
| NC(=O)c1cccc(F)c1 | 13.8% | 5.3% | -10% | 10.2% | 2.1% | 14.9% |
| Cc1ccc(C)c(NC(=O)Nc2ccc(Nc3ccccc3)cc2)c1 | -6.3% | 12.8% | 15.8% | -18.4% | 17.1% | 33% |
| Nc1ncnc2oc(-c3ccccc3)nc12 | 1.3% | -0.85% | -6.35% | -40% | -4.25% | 13.7% |
| CCOc1ccc(S(=O)(=O)OCC)cc1 | -15.6% | -14% | -25.2% | 1.35% | -8.45% | -19.6% |

| SMILES | growth inhibition [1] | growth inhibition [2] | growth inhibition [3] | growth inhibition [4] | growth inhibition [5] | growth inhibition [6] |
| --- | --- | --- | --- | --- | --- | --- |
| CCN(CC)CCC(=O)N1CCc2c([nH]c3ccccc23)C1c1cccnc1 (stereo not given) | -26.9% | -18.9% | -3.95% | -6.7% | -0.1% | -28.2% |
| CCN1CCCC(Nc2nc(Nc3ccc(Cl)c(Cl)c3)nc3ccc(Cl)cc23)C1 (stereo not given) | 99.2% (active) | 99.7% (active) | 99.7% (active) | 99.5% (active) | 99.4% (active) | 99.5% (active) |
| CCOC(=O)Cc1nc2ccc3c(c2[nH]c1=O)C(=O)c1ccccc1C3=O | 34.7% | 30.1% | 17.1% | 29.4% | 33.2% | 67.8% |
| CCCCOC(=O)C1CCCC1=O (stereo not given) | -14.6% | -31.9% | -2.15% | 1.45% | -43.1% | 9.05% |
| CC(/C=C/c1ccccc1)=N\O | 9.4% | 7.2% | -1.4% | 28.8% | 3.45% | 1.95% |
| COc1ccc(N(C)C(=S)c2ccccc2)cc1 | -49.5% | -11.7% | -15.4% | -37.5% | 0.45% | -10.9% |
| CN(C)Cc1ccccc1COC(=O)c1ccc([N+](=O)[O-])cc1Cl | -8.9% | -12.6% | 10.8% | -29.1% | 3.65% | -34.1% |
| CC1OC(c2ccc(Cl)cc2)OC1C (stereo not given) | 16.4% | 20.9% | 10.9% | -31.6% | -5.7% | 10.7% |
| Cc1cc(=O)[nH]c(=S)n1-c1nc2ccccc2o1 | -11.2% | 7.65% | -0.8% | -9.55% | -27.6% | 12.8% |
| CC1(C)C(C(=O)/C=C2\Nc3ccccc3C2(C)C)=Nc2ccccc21 | -19.5% | -5.65% | -2.05% | -26.7% | -29.4% | -7.85% |
| O=C1C=C(Nc2ccccc2C(=O)CC(=O)C(=O)Nc2cccc([N+](=O)[O-])c2)c2ccccc2C1=O | -15.2% | 12.3% | -7.2% | 12.3% | -15.5% | -7.1% |
| CCOc1c(N=Nc2cccc(Cl)c2)c(-c2ccccc2)nn1C(N)=S | -3.4% | -10.3% | -24.2% | 2.15% | 35.5% | 20.8% |
| Nc1nc(N)c(N=Nc2cc(Cl)cc(Cl)c2)c(=O)[nH]1 | 24.2% | 9.3% | -12.3% | -1.1% | 3.15% | 8.8% |
| Cc1cc2c3c(nc2c2cc[nH]c(C)c12)CCCC3 | 88.2% (active) | 92% (active) | 92% (active) | 91.7% (active) | 90.8% (active) | 91% (active) |
| CC(=O)Nc1cc(Cl)ccc1SC1OC(COC(C)=O)C(OC(C)=O)C(OC(C)=O)C1OC(C)=O (stereo not given) | -10.6% | -7.15% | 17.9% | -44.2% | 4.6% | -2.8% |
| O=C1C(Cl)=C(Nc2ccc([N+](=O)[O-])cc2)C(=O)c2ccccc21 | 6.6% | 2.55% | 4.6% | -40% | -0.7% | 5.5% |
| CC(=O)n1ccc(=O)[nH]c1=O | 8.9% | 0.2% | 0.45% | -38.8% | -11.9% | 16.4% |
| COc1cc2c(cc1OC)C(c1ccccc1)OCC2 (stereo not given) | -8.25% | 9.65% | 6.8% | -46.1% | -2.6% | -2.05% |
| CCCCCCCCCc1ccc(OCCOC(=O)OCCOc2ccc(CCCCCCCCC)cc2)cc1 | 40.9% | -21.9% | 16% | 13.8% | 4.4% | 31.6% |
| CC(C)(C)c1cc(C(=O)O)ccc1C(=O)O | -4.2% | 12.1% | -2.75% | -4.2% | -26.4% | -8.15% |
